Experimental data from PubChem BioAssay (Tox21).
Results filed as inconclusive are left out. Entries that show only a call come without a potency. Calls of active or inactive are those of the source. Calls come from the whole dose curve; as a rule, active = well fitted activation curve with a large enough effect in the repeat runs; inconclusive = weak or mixed curves; inactive = no such curve, though single readings can be large or run the other way.

assay: qHTS assay for small molecules that induce genotoxicity in human embryonic kidney cells expressing luciferase-tagged ATAD5 (AID 651632); details: HEK293T ATAD5-luciferase induction, 16 h; series mostly up to 83.3 µM; activation: at the top concentration; note: nearly all actives have a fitted effect of over 15% in size
Text: U.S. Tox21 Program National Center for Advancing Translational Sciences [NCATS] NIH Chemical Genomics Center [NCGC] U.S. Environmental Protection Agency [EPA] National Institutes of Environmental Health Sciences [NIEHS] National Toxicology Program [NTP] U.S. Food and Drug Administration [FDA] Tox21 Assay Overview: As cancer cells divide rapidly and during every cell division they need to duplicate their genome by DNA replication. The failure to do so results in the cancer cell death. Based on this concept, many chemotherapeutic agents were developed but have limitations such as low efficacy and severe side effects etc. A new cell based assay was developed to find the compounds that effectively block DNA replication either by directly damaging DNA or by inhibiting other cellular mechanisms. Enhanced Level of Genome Instability Gene 1 (ELG1; human ATAD5) protein levels increase in response to various types of DNA damage. Using a luciferase reporter-gene tagged with ATAD5, a cell-based assay [developed by Kyungjae Myung, NHGRI, NIH] was used to measure the induction of ATAD5 in human embryonic kidney cells (HEK293T). So, increase in luciferase activity can be used to identify the compounds that cause genetic stress.
Tox21 Assay Protocol Summary: For genotoxicity screening, 2,000 cells in 5 uL/well were dispensed into white, solid-bottom 1536-well plates using a Multidrop Combi (Thermo Scientific) dispenser. Following transfer of 23 nL compound or DMSO vehicle by a pin tool, the plates were incubated 16 hr at 37C and 5% CO2. 5 ul Amplite (AAT Bioquest, Inc.) was then added to each plate and following 30 min incubation at room temperature, luciferase activity was quantified on a ViewLux CCD-based plate reader.

SMILES	Potency	activation
COc1c(Cl)ccc(Cl)c1C(=O)O	inactive	–
O=C1O[C@H]([C@H](O)CO)C(O)=C1O	inactive	–
Cc1ccccc1Cl	inactive	–
CCCOCC(C)O (stereo not given)	–	-1.32% (inactive)
COC(=O)CCCCC(=O)OC	inactive	–
OCC(CO)(CO)CO	inactive	–
OC[C@H]1O[C@@H](Oc2ccc(O)cc2)[C@H](O)[C@@H](O)[C@@H]1O	inactive	–
CC(C=O)Cc1ccc(C(C)(C)C)cc1 (stereo not given)	inactive	–
CCCCCCC(=O)O	inactive	–
CC(=O)C(C)C	inactive	–
O=c1c(O)c(-c2ccc(O)c(O)c2)oc2cc(O)cc(O)c12	inactive	–
CO[Si](CCCNCCN)(OC)OC	inactive	–
CCCCCCCC(=O)O	inactive	–
COCN(COC)c1nc(N(COC)COC)nc(N(COC)COC)n1	inactive	–
CCn1cc(C(=O)O)c(=O)c2cc3c(cc21)OCO3	inactive	–
Nc1cccc(C(F)(F)F)c1	inactive	–
C=C(C)CC(C)(C)C	inactive	–
O=C(O)C1=NN(c2ccc(S(=O)(=O)O)cc2)C(=O)C1	inactive	–
Nc1cccc(N)n1	inactive	–
Cc1ccc(C)c(S(=O)(=O)O)c1	inactive	–

SMILES	Potency	activation
OCc1ccc(Cl)cc1Cl	inactive	–
CC(=O)OC/C=C(\C)CCC=C(C)C	inactive	–
CCc1cccc(O)c1	inactive	–
CC1(C)[C@@H](O[C@H]2O[C@H](C(=O)O)[C@@H](O)[C@H](O)[C@H]2O[C@@H]2O[C@H](C(=O)O)[C@@H](O)[C@H](O)[C@H]2O)CC[C@]2(C)[C@H]3C(=O)C=C4[C@@H]5C[C@@](C)(C(=O)O)CC[C@]5(C)CC[C@@]4(C)[C@]3(C)CC[C@@H]12	inactive	–
C=C1C[C@]23C[C@@]1(O)CC[C@H]2[C@@]12C=C[C@H](O)[C@@](C)(C(=O)O1)[C@H]2[C@@H]3C(=O)O	inactive	–
CC(C)(CO)CO	inactive	–
Cc1nnc(NS(=O)(=O)c2ccc(N)cc2)s1	inactive	–
N[C@@H](Cc1cc(I)c(Oc2ccc(O)c(I)c2)c(I)c1)C(=O)O	inactive	–
CCOC(=O)CC(=O)OCC	inactive	–
O=[N+]([O-])c1cc(C(F)(F)F)ccc1Cl	inactive	–
C[Si](C)(C)N[Si](C)(C)C	inactive	–
CC(=O)OCc1ccc2c(c1)OCO2	inactive	–
OC1CCCCC1	inactive	–
O=C(c1ccccc1)c1ccc(O)c(O)c1O	inactive	–
O=C(O)Cc1c[nH]c2ccccc12	inactive	–
Cc1ccc(C(C)C)cc1	inactive	–
Cc1cc(C)cc(O)c1	inactive	–
OCC(O)CS (stereo not given)	inactive	–
Cc1cc(CC(=O)O)n(C)c1C(=O)c1ccc(Cl)cc1	inactive	–
CN=C(NC#N)NCCSCc1nc[nH]c1C	inactive	–
